Active and inactive are the calls of the source. The calls were made as follows: active = hit-call score of the fitted dose curve at least 0.9, where 1 is the maximum; inactive = score below 0.9.

Read-out in this experiment: succinate dehydrogenase complex iron sulfur subunit B (SDHB), SDHB (gene 6390)
Description: LTEA_HepaRG_SDHB: Life Technologies and Expression Analysis (LTEA) Assay for succinate dehydrogenase complex iron sulfur subunit B (SDHB) using HepaRG (AID 2283528). The following applies: mRNA level, 48 h; actives raise or lower the signal. The protocol:
LTEA_HepaRG is a cell based, multiplexed-readout assay that uses HepaRG, a human liver cell line, with measurements taken at 48 hours after chemical dosing on a 96-well plate.LTEA_HepaRG_SDHB is one of 102 assay component(s) measured in the LTEA HepaRG cell culture assay. It is a marker of Cell proliferation, survival, death.Data from the assay component LTEA_HepaRG_SDHB was analyzed into 1 endpoint. This assay endpoint, LTEA_HepaRG_SDHB, was analyzed with bidirectional fitting relative to DMSO as the negative control and baseline of activity. Using a type of inducible reporter, measures of mRNA induction for gain or loss-of-signal activity can be used to understand regulation of transcription factor activity. To generalize the intended target to other relatable targets, this assay endpoint is annotated to the oxidoreductase intended target family, where the subfamily is ubiquinone.
A total of 1060 chemcials from the ToxCast library were tested in eight-point concentration-response experiments. Cell culture and cytotoxicity assays were conducted at Thermo Fisher Scientific's Custom Services facility (Madison, WI). A single lot of human HepaRG cells (Thermo Fisher Scientific, Frederick, MD) was used for the cell culture experiments. 96-well format collagen type I coated plates of human HepaRG cells were prepared using established methods. Briefly, cryopreserved HepaRG cells were thawed, plated at a density of approximately 100,000 cells/well in HepaRG Thaw, Plate, and General Purpose media (HPRG770, Thermo Fisher Scientific), and incubated for 48 hours. 0.5% DMSO was selected as vehicle control to balance the requisite need of DMSO in HepaRG cultures to maintain differentiation (for example, baseline metabolism, proportions of hepatocytes vs. cholangiocytes), while enabling further hepatic receptor pathway activation (for example, PXR and CAR) in response to chemical exposure. 48 hours after plating, the culture medium was replaced with HepaRG Serum-Free Incudtion Media. Cells were exposed to each test chemical in duplicate and maintained in CO2 incubators for another 48 hours. Chemical plates were thawed to room temperature and 200x concentrations of treatment groups were prepared. 8-point conentration-reponse curves were made with the highest exposure at 100 uM, followed by half-log dilutions, all in 0.5% DMSO. Each test plate contained variouse controls, induction positive controls (1mM phenobarbital), cytotoxicity positive controls ([…] aflatoxin B1), vehicle controls (0.5% DMSO), and total lysis controls (0.5% DMSO). Cell morphology images were taken using an Essen IncuCyte FLR automated microscope, with six 96-well plates imaged in about 24 minutes. Images were captured and exported and JPEG files. Spent culture media was transfered to black-well plates for the LDH assay, and remaining media was sorted at -80 C for later use. Cells were treated with RLT buffer and frozen until shipped for gene expression analysis. Total RNA was isolated from the cell suspension in 75 uL of Buffer RLT (Qiagen, Germantown, MD 20874) by Quintiles/Expression Analysis (Durham, NC) using a custom isolation procedure. Total RNA from each plate well was transferred to a preamplification plate. Fluidigm's 96.96 Dynamic ArrayTM (Fluidigm, Amsterdam, the Netherlands) technology was used for gene expression analyses by quantitative reverse transcription polymerase chain reaction (qRT-PCR, performed by Quintiles/Expression Analysis, Durham, NC)89. Standard TaqManTM Assays (Applied Biosystems/ThermoFisher Scientific, Foster City, CA) were used to assess the expression of 93 genes selected based on their selectivity and sensitivity to important hepatic receptors known to be modulated by environmental chemicals; importance in human hepatocyte functionality; and hepatotoxicity. […]
Consider `Cc1cc(Cc2ccc(N)c(C)c2)ccc1N`, for which the call was inactive.
In the case of `C#CC(O)C(CC)CCCC` (stereo not given), the compound was called inactive.
Regarding `CC1=C(C)S(=O)(=O)CCS1(=O)=O`, the outcome was inactive.
As to `Nc1nc(Cl)nc2c1ncn2[C@H]1C[C@H](O)[C@@H](CO)O1`, the compound was called inactive.
On the same count and under the same terms, for `O=C(O)CN(CC(=O)O)CC(=O)O` the value was “inactive”; for `CCCCOC(=O)CCCCC(=O)OCCCC`, “inactive”; for `CCCCCCC(C=O)=Cc1ccccc1`, “inactive”.
`Cc1c(C)c2c(c(C)c1O)CCC(C)(COc1ccc(CC3SC(=O)NC3=O)cc1)O2` (stereo not given): the call was inactive.
Regarding `CC(=O)OCC(COC(C)=O)OC(C)=O`, the outcome was inactive.
As to `Cc1cc(SC2=C(O)C[C@@](CCc3ccc(N)cc3)(C(C)C)OC2=O)c(C(C)(C)C)cc1CO`, the compound was called inactive.
As to `CC(C)(O)c1ccc(CNC(=O)c2cccnc2Oc2ccc(F)cc2)cc1`, the compound was classed as inactive.
Still for that read-out and setting: then `O=C(Oc1ccccc1)c1cccc(C(=O)Oc2ccccc2)c1`, with “inactive”; and `CC(C)c1cccc(C(C)C)c1NC(=O)NS(=O)(=O)c1cc(C(C)(C)O)co1`, with “inactive”; and `COC(=O)CCC(=O)OC`, with “inactive”.
In the case of `CO[C@@H]1COCC[C@@H]1N[C@@H]1CC[C@@](C(=O)N2CCc3ncc(C(F)(F)F)cc3C2)(C(C)C)C1`, the compound was classed as inactive.
On the same count and under the same terms, for `O=NO` the value was “inactive”; for `CN(C)C(=O)NC1(c2ccccc2)CCN(CCC[C@]2(c3ccc(Cl)c(Cl)c3)CCCN(C(=O)c3ccccc3)C2)CC1`, “inactive”; for `CCCCCCCC(=O)OC`, “inactive”.
Take `O=C(N[C@@H](c1ccccc1)[C@@H]1CCCCN1)c1cccc(C(F)(F)F)c1Cl`: the AC50 (as a rule, the concentration giving half of the maximal activity seen) is 91.4 µM (active).
Take `O=C(O)c1[nH]n(-c2ccc(S(=O)(=O)O)cc2)c(=O)c1N=Nc1ccc(S(=O)(=O)O)cc1`: the compound was classed as inactive.
Still for that read-out and setting: for `Oc1ccc(O)cc1` the value was “inactive”.
Regarding `Cc1ccc(C(C)(C)C)c(O)c1`, the outcome was inactive.
As to `NC1CCCCC1`, the result was inactive.
For the compound `CCCCCCCCCC[N+](C)(C)[O-]`, the compound was classed as inactive.
In the case of `Cc1cn([C@H]2C=C[C@@H](CO)O2)c(=O)[nH]c1=O`, the compound was classed as inactive.
Regarding `O=C1OC(c2ccc(O)cc2)(c2ccc(O)cc2)c2ccccc21`, the compound was called inactive.
As for `CCCCC(CC)CO` (stereo not given), the compound was called inactive.
On to `CN(C)CCCN(C)CCCN(C)C`, for which the outcome was inactive.
Take `CC1(C)C(=O)NC(=O)N1CO`: the outcome was inactive.
Turning to `NC(=Nc1ccccc1)Nc1ccccc1`, the compound was classed as inactive.
On the same count and under the same terms, then `O=C1NC(=O)C(c2ccccc2)(c2ccccc2)N1`, with “inactive”; and `Nc1nc(=S)c2[nH]cnc2[nH]1`, with “inactive”; and `CC(=O)S[C@H](C(=O)N[C@H]1Cc2ccccc2[C@H]2CCC[C@@H](C(=O)O)N2C1=O)C(C)C`, with “inactive”.
Consider `c1ccc2occc2c1`, for which the compound was called inactive.
As for `O=C(O)c1cccnc1`, the outcome was inactive.
Regarding `C=CCCCCCCCCCCCC`, the result was inactive.
Regarding `CS(=O)(=O)c1ccc([C@@H](C[C@H]2CCC(=O)C2)C(=O)Nc2cnccn2)cc1Cl`, the call was inactive.
Same read-out and setting: for `N[C@@H](Cc1c[nH]c2ccccc12)C(=O)O` the value was “inactive”.
Turning to `CCCCCCCCCCCCCCOS(=O)(=O)O`, the compound was classed as inactive.
The same measure, in the same setting: for `OCC(O)CO` the value was “inactive”.

Source of the values: PubChem BioAssay (EPA / NIEHS).
